Drawing on PubChem BioAssay AID488969 (Vanderbilt High Throughput Screening Facility, 2010), this text covers z-score for 111 compounds.

The full ranking holds about 110,000 compounds; the median of “z-score” is about -0.1, and the highest 2% start at about 2. Only a selection was taken, and the highest values are over-represented in it overall. Calls of active or inactive are those of the source.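 How the source made its calls: active means z-score in the third read window above 3 or below -3; inactive means the rest.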

The target of this test is Metabotropic glutamate receptor 8 (Rattus norvegicus) (UniProt P70579). As to the kind of experiment: rat mGluR8 modulators via GIRK flux, primary screen, cell-based, thallium flux, HTS (AID 488969). The following applies: HEK293 rat mGluR8, GIRK (G protein-gated inwardly rectifying potassium channel) thallium flux, FluoZin2; at 10 µM; stronger effect = higher value; submaximal glutamate (EC20) added with thallium.
Metabotropic glutamate receptor 8 (Rattus norvegicus), sequence (P70579 whole entry, looked up): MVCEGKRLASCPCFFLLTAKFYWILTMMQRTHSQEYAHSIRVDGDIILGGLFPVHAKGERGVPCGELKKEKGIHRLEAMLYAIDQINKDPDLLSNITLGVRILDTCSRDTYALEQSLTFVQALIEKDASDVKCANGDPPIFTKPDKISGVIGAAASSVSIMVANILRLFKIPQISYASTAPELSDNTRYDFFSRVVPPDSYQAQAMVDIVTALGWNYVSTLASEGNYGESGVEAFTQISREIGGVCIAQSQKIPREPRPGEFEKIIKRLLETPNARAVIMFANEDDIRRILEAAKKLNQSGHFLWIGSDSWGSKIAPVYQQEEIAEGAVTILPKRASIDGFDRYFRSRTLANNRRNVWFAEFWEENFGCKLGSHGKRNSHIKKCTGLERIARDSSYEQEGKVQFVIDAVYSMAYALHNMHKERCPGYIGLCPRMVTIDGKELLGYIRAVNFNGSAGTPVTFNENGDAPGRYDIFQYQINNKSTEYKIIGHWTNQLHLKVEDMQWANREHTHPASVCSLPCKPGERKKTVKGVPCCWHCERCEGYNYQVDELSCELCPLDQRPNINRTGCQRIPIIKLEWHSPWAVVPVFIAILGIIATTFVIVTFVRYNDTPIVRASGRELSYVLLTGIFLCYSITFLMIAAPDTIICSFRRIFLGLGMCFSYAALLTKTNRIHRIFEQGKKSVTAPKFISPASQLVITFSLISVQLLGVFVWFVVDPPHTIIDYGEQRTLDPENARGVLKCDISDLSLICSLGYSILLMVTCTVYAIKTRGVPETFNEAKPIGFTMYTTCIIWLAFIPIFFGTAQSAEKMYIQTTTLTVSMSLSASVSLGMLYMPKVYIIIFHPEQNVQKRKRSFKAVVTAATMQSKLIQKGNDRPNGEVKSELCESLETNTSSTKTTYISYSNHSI
Compound `Cc1cc(C)c2oc(-c3ccc(C)c(NC(=S)NC(=O)/C=C/c4ccco4)c3)nc2c1` registered a z-score of -0.0423.
`CCc1ccc2nc(NC(=O)CSCc3c(C)noc3C)sc2c1`: the z-score was -0.0333.
For `COC(=O)c1cccc(NC(=O)CCc2ccccc2)c1` the value was -0.143; for `O=C1c2ccccc2C(=O)N1CC1=CCS(=O)(=O)C1`, 0.399.
The result for `O=C(CSc1nnnn1-c1ccccc1)N1CCCc2ccccc21` reads -0.861; that for `COc1ccc(NC(=O)NC23CC4CC(CC(C4)C2)C3)cc1OC`, -0.136.
For the compound `OC1(c2ccc(OC(F)F)cc2)CSC(=Nc2cccnc2)N1C1CC1` (stereo unspecified), the z-score is -0.02.
Regarding `Clc1ccc(/C=N/Nc2nn[nH]n2)cc1`, the z-score is -1.27.
For `CCn1c2ccccc2c2cc(NC(=O)CC(C)=O)ccc21` the value was -0.32; for `CSc1nc(-c2ccccc2)nc(SC)c1C(C)=O`, -0.493; for `O=C(CN1CCN(Cc2ccc3c(c2)OCO3)CC1)Nc1ccc2c(c1)OCCO2`, 0.156.
For `Cc1cccc(Nc2nc(N)c([N+](=O)[O-])c(NCc3ccco3)n2)c1` the value was 2.38; for `O=C(CSc1ccc2nnc(-c3cccc(F)c3)n2n1)N1CCCc2ccccc21`, -0.911; for `SC(COCc1ccccc1)CN1CCN(Cc2ccc3c(c2)OCO3)CC1` (stereo unspecified), 3.02 (active).
For `O=C(NNS(=O)(=O)c1cc(Cl)cc(Cl)c1)c1sccc1-n1cccc1` the value was 1.93; for `COc1nc2ccccc2c(=O)n1OCC(C)C`, 0.0226.
The compound `Cc1ccc(N2C(=O)C3CC(c4ccccc4)=C4C5C=CC(C6C(=O)N(c7ccc(C)cc7)C(=O)C56)C4C3C2=O)cc1` (stereo unspecified) returned a z-score of -0.0459.
Turning to `Cc1cccc(NC(=O)CSc2nsc(SCC(=O)Nc3cccc(C)c3)c2C#N)c1`, the z-score was -0.0761.
The result for `CCn1cnc2sc(C(=O)N3CCN(Cc4ccc5c(c4)OCO5)CC3)c(C)c2c1=O` reads 2.58; that for `CC(C)(C)SCCNC(=O)c1ccc(NS(C)(=O)=O)cc1`, -0.0865; that for `COc1cc(NC(=S)Nc2cccnc2)cc(OC)c1OC`, -0.192.
For `CC(C)(C)c1ccc(NC(=O)COC(=O)c2ccc([N+](=O)[O-])s2)cc1` the value was 2.01; for `Cc1cc(-c2n[nH]c(=S)n2Cc2ccccc2)cs1`, 0.453.
In turn, `CN(C)S(=O)(=O)N1CCN(C(=O)N(c2ccccc2)c2ccccc2)CC1` came in with a z-score of -0.395.
For `Cc1ccc(NCCC(=O)c2ccc(Cl)cc2)cc1` the value was -0.27; for `C=CCc1c(C)nc(C)nc1N/N=C/c1ccccc1O`, 2.25; for `O=C(NCC1CCCO1)C(c1cccs1)N(Cc1cccs1)C(=O)c1ccc(-c2ccccc2)[nH]1` (stereo unspecified), -0.486.
With `CCCCOC(=O)c1ccc(NC(=O)Nc2ccc(OC)c(OC)c2)cc1`, the z-score stood at -0.113.
Turning to `CCc1nnc(NC(=O)CSc2nc(-c3ccccc3)cc(-c3ccc(F)cc3)c2C#N)s1`, the z-score was determined as -0.163.
Take `Cc1ccc(-n2ncc3c(SCc4ccccc4)ncnc32)cc1`: the z-score was found to be 2.51.
`COC(=O)[C@@H](NC(=O)Nc1ccc2c(c1)OCCO2)C(C)C` returned a z-score of 0.876.
With `Cc1ccc(NC(=O)CCC(=O)NNC(=O)COc2ccccc2)c(C)c1`, the z-score was -0.385.
On to `C=C1C2(C(=O)Nc3ccc(SC(F)F)cc3)CCC(C2)C1(C)C` (stereo unspecified), for which the z-score is 0.546.
The result for `COc1cccc(NC(=O)CN(c2cccc(F)c2)S(C)(=O)=O)c1` reads -0.058; that for `Cc1cc(C(=O)NCc2cc(C)n(C)n2)sc1-c1ccccc1`, -0.62; that for `CC(=O)N1CCN=C1SCc1ccc(Br)cc1`, 2.58.
As for `Cc1ccc(NC(=O)/C(=C\c2ccccc2)NC(=O)/C=C/c2ccccc2)cc1`, the z-score was -0.26.
The result for `COc1ccc(NC(=S)NNC(=O)COc2ccc(Cl)cc2Cl)cc1` reads 2.95; that for `CCOC(=O)N1CCN(c2cc(=O)n(-c3ccc(OCC)cc3)c(=O)[nH]2)CC1`, -0.000123; that for `O=C(C(=O)N1CCCc2ccccc21)c1c[nH]c2ccccc12`, 0.104.
For `CC1CCN(c2ccccc2NC(=O)c2ccc(F)cc2)CC1`, the z-score was found to be -0.52.
The result for `Cc1ccc(OCC(=O)NNC(=O)c2cccnc2)cc1` reads 0.0457; that for `CC(C)(C)Cc1nc(-c2ccc(Cl)cc2)no1`, 0.892; that for `Cc1cccc(C)c1NC(=O)C(c1cccc([N+](=O)[O-])c1)N(C)C(=O)c1ccccn1` (stereo unspecified), -0.125.
For `Cc1ccc(CN2C3=NCCCN3c3ccccc32)cc1`, the z-score is 3.51 (active).
`Cn1c(C(=O)NCCN2CCCCCC2)cc2c(=O)n(C)c3ccccc3c21` came in with a z-score of 1.86.
The result for `COc1ccc(Nc2ccc(S(=O)(=O)N3CCCCC3)cc2[N+](=O)[O-])cc1OC` reads 2.43; that for `O=C(COc1ccc(Cl)cc1Cl)Nc1ccccn1`, 1.52; that for `COc1cc(NC(=O)c2ccccc2)c(OC)cc1NC(=O)CN1CCCCC1`, -0.781.
For `Cc1cc(C)n(-c2nc(NCCC(C)C)c3c4c(sc3n2)COC(C)(C)C4)n1` the value was -0.867.
Consider `O=C(NC(=S)Nc1ccc2c(c1)OCO2)c1ccc(Cl)cc1`, for which the z-score amounted to 0.837.
For `O=C(NCc1cccs1)c1cnn2cccnc12` the value was 0.267; for `CC(c1ccccc1)n1c(SCC(=O)N2CC(=O)Nc3ccccc32)nc2ccccc2c1=O` (stereo unspecified), 4.74 (active); for `CCOC(=O)c1ccc(NC(=O)CN2C(=O)C(C)SC(C)C2=O)cc1` (stereo unspecified), -0.088.
For `O=C(NCCCc1ccccc1)Nc1ccccc1` the value was 0.456; for `c1ccc(CSc2nnnn2-c2ccccc2)cc1`, -0.542; for `CCOc1cc(/C=N/O)cc(Br)c1OCC`, -0.564.
For `COc1ccc(NC(=O)c2ccco2)cc1NC(=O)c1ccc(C)cc1` the value was -0.304.
Regarding `O=C(O)CCC(=O)NC1CCCCCCC1`, the z-score was 3.34 (active).
For `Fc1ccc(NC(=S)N/N=C/c2ccc(F)c(F)c2)c(F)c1` the value was 13 (active); for `COc1ccc(Cn2nnnc2C(c2ccc(F)cc2)N2CCN(C3CCCC3)CC2)cc1` (stereo unspecified), 3.92 (active); for `Cc1ccc2nc(SCC(=O)N3CCOCC3)[nH]c2c1`, 0.844.
Take `CNC(=S)N/N=C(\C)c1cccc([N+](=O)[O-])c1`: the z-score was -0.339.
For `COc1cccc(-c2nnc(SCc3nc4ccccc4s3)n2C)c1` the value was -0.34; for `CN(C(=O)COC(=O)c1ccccc1SCC(=O)NC1CCCCCCC1)C1CCS(=O)(=O)C1` (stereo unspecified), -0.32.
For `Cn1c(C(=O)NCCCN2CCN(c3ccccc3F)CC2)cc2c(=O)n(C)c3ccccc3c21` the value was 2.46.
The result for `Cc1ccc(C(=O)CSc2nnc(-c3ccccc3)o2)cc1` reads 0.068; that for `COc1cccc(/C=N/NC(=O)c2nc(-c3ccccc3)cc(-c3ccccc3)n2)c1`, -0.286; that for `CSc1ncc(Cl)c(C(=O)NCc2ccc3c(c2)OCO3)n1`, 0.575.
Compound `CCCN1CCN(C(=O)c2cn(CC(C)C)c(=O)c3cc(OC)c(OC)cc23)CC1` displayed a z-score of -0.37.
`COc1cc(SC#N)ccc1N=Cc1c(C)[nH]n(-c2cccc3ccccc23)c1=O` yielded a z-score of -0.32.
For the compound `COc1ccc(OC)c(C2C(C(N)=O)=C(C)Nc3nc(-c4cccc(Cl)c4)nn32)c1` (stereo unspecified), the z-score is 1.16.
Consider `O=C(Nc1ccc2c(c1)oc1ccccc12)c1ccc2c(c1)OCO2`, for which the z-score is 0.81.
Consider `O=c1c(O)c(-c2cccs2)oc2ccccc12`, for which the z-score was 17.2 (active).
The compound `CC(=O)N1CCN(S(=O)(=O)c2cccc(C(=O)NC3CCCc4ccccc43)c2)CC1` (stereo unspecified) showed a z-score of 0.0317.
Take `O=C(O)CC(=O)Nc1cc(Cl)ccc1O`: the z-score is 0.845.
The result for `Cc1cccc(NC(=S)N=Nc2c(O)n(CN3CCOCC3)c3ccccc23)c1C` reads 2.19; that for `S=c1[nH]nc(-c2ccc3ccccc3n2)n1-c1ccccc1`, 0.119.
The result for `Cc1ccc(NC(=S)NNC(=O)C2CC2c2ccc(C)cc2)cc1` (stereo unspecified) reads 1.64; that for `CCCn1c(SCC(=O)Nc2nnc(-c3ccccc3)s2)nnc1-c1ccccn1`, -0.176.
Turning to `COC(=O)c1c(NC(=O)COC(=O)[C@@H](NS(=O)(=O)c2ccc(C)cc2)C(C)C)sc2c1CCC2`, the z-score is 2.02.
For `Cc1ccc(NC(=O)CC(O)(C(F)(F)F)C(F)(F)F)cc1` the value was -0.185; for `COc1ccc(C(CC(=O)Nc2ccc(F)cc2)c2ccccc2)cc1` (stereo unspecified), 1.4.
Regarding `O=C(NCCCN1CCOCC1)c1ccc2c(=O)n(CCc3ccccc3)c(=O)[nH]c2c1`, the z-score is 1.15.
Consider `COC(=O)N/N=C1\CCCc2ccccc21`, for which the z-score was -0.137.
The result for `COCCN(C(=O)Nc1ccccc1)c1ccccc1` reads -0.157; that for `CCCCn1nc(-c2ccccc2)c2nc3ccccc3nc21`, -0.013.
For `O=C(CC12CC3CC(CC(C3)C1)C2)NCC(=O)OCc1cc(=O)oc2ccc3ccccc3c12` the value was -0.205; for `CCc1ccc(Nc2nc3ccccc3c(=O)s2)cc1`, 2.82.
The result for `O=C(NCc1ccccc1)c1cnc2n(c1=O)CCS2` reads -0.0906; that for `CCc1ccc(Nc2nnc(SCC(=O)N(C)CC(=O)Nc3ccccc3CC)s2)cc1`, -0.439; that for `CCCCn1c(CN(Cc2ccccc2)Cc2ccccc2)nc2c1c(=O)n(C)c(=O)n2C`, 3.38 (active).
With `CSc1nc2ccccc2cc1/C=C(\C#N)c1cccc(Cl)c1`, the z-score came to 0.938.
Turning to `O=C(NC(=S)Nc1ccc(S(=O)(=O)N2CCCC2)cc1)c1cccs1`, the z-score was 1.1.
For the compound `CCOC(=O)Nc1sc2c(c1C#N)CCC(C)C2` (stereo unspecified), the z-score is -0.505.
`O=C(NCC1CCCO1)c1ccc(CS(=O)(=O)c2c(Cl)cccc2Cl)o1` (stereo unspecified) showed a z-score of -0.0453.
The result for `CCCC(=O)NC(=S)Nc1ccccc1N1CCOCC1` reads -0.0717; that for `Cc1cccc(C)c1NC(=S)NC(=O)CCc1ccccc1`, 1.73.
Turning to `Cc1ccccc1NC(=S)NC(=O)CCc1ccccc1`, the z-score came to 2.94.
For `CCN=c1sc2ccccc2n1CC(O)COc1ccccc1` (stereo unspecified) the value was 0.979; for `COc1ccc(CNC(=O)c2c(C)nc3ccccn23)cc1`, -0.0334.
On to `Cc1cc(N2CCC(C)CC2)n2ncc(-c3ccccc3)c2n1`, for which the z-score was 3.32 (active).
As for `COc1ccccc1N1C(=O)CCC1(C#N)c1ccc(Br)cc1` (stereo unspecified), the z-score is -0.14.
For `Fc1ccc(NC(=S)Nc2ccccc2OC(F)F)cc1Cl`, the z-score is 6.05 (active).
For `O=C(Nc1cccc(F)c1)C1CCN(C(=O)c2ccccc2Cl)CC1` the value was -0.486; for `N#C/C(=C\c1ccc(Cl)cc1Cl)c1n[nH]c(Cn2cncn2)n1`, -1.59.
As for `O=C(c1cccc(F)c1)N1CCc2ccccc21`, the z-score is -0.134.
For `c1cc2c3c(cccc3c1)NC1(CCCCC1)N2` the value was -0.436; for `Oc1[nH]c2ccccc2c1N=Nc1ccccc1F`, 0.0754; for `CCn1c(CNC(=O)c2cccc(C)c2)nnc1SCC(=O)NC1CCCCC1C` (stereo unspecified), 0.161.
Turning to `Cc1scc(C(=O)N/N=C/c2ccc(OC(C)C)cc2)c1C`, the z-score came to 0.164.
